From the supplement of paper PMC4954754
± gives the uncertainty stated by the source.

Legend:
HEK293T-Rex XBP1-RLuc = experiment: XBP1-RLuc splicing reporter activation, triplicate, relative to 500 nM thapsigargin (% of thapsigargin); higher = stronger IRE1/XBP1s reporter activation; details: 6.8 µM; 18 h; screen: confirmation
Protocol: (§1)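 HEK293T-Rex cells stably expressing the ERSE-firefly luciferase (BiP promoter, ATF6-preferring) or XBP1-splicing Renilla luciferase (IRE1/XBP1s) reporter, 1536-well plates, compound at 6.8 µM for 18 hr at 37 °C; luminescence read […] and expressed as % activation = 100*(compound - median DMSO)/(median 500 nM thapsigargin - median DMSO). Primary screen was single-pass; confirmation screen in triplicate (mean ± SD).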

HEK293T-Rex ERSE-FLuc = experiment: ERSE-FLuc reporter activation, triplicate confirmation, relative to 500 nM thapsigargin (% of thapsigargin); higher = stronger ATF6/ERSE reporter activation; details: 6.8 µM; 18 h; screen: confirmation
Protocol: as §1

Row | SMILES | XBP1-RLuc splicing reporter activation (HEK293T-Rex XBP1-RLuc) | ERSE-FLuc reporter activation (HEK293T-Rex ERSE-FLuc)
1 | Oc1ccc(-c2csc(-c3cccnc3)n2)cc1O | 15.2 ± 0.9 | 29.3 ± 1.4
2 | COc1ccc(N(C(=O)c2ccccc2)S(=O)(=O)c2cc(OC)ccc2OC)cc1 | 59.2 ± 7.4 | 103 ± 9.2
3 | Cc1ccc2nc(/C(C#N)=C\c3cc(Cl)cc4c3OCOC4)[nH]c2c1 | 12.1 ± 2.3 | 51.3 ± 9.8
4 | CC(=O)Oc1cc(N2CCOCC2)c(OC(C)=O)c2c1C(=O)c1ccccc1C2=O | 8.79 ± 2 | 45 ± 8
5 | CC(C)CC(c1nnnn1C1CCCC1)N1CCN(C(=O)c2ccco2)CC1 (configuration not stated) | 10.6 ± 2.2 | 29.5 ± 1
6 | N/C(=N\N=C\c1ccc(O)c(O)c1)c1nonc1N | 19.5 ± 0.38 | 71.1 ± 7.1
7 | O=C1N/C(=C\c2ccc(O)cc2)C(O)=C1C=NCc1ccccc1 | 49.1 ± 2.3 | 27.6 ± 6.4
8 | CCn1c(/C(C#N)=C/c2ccc(OC)cc2)nc2ccccc21 | -0.629 ± 1.8 | 27.2 ± 7.1
9 | Nc1ccc(-c2nc3cc(N)c(Cl)cc3[nH]2)cc1 | 16 ± 1 | 32.5 ± 3.7
10 | Oc1ccc(-c2cnc3c(Nc4ccc5[nH]ccc5c4)nccn23)cc1 | 39.2 ± 1.5 | 35.7 ± 5.6
11 | CCOc1cc(/C=C2/NC(=O)N(Cc3ccc(F)cc3)C2=O)ccc1O | 33.6 ± 2.1 | 32.8 ± 5.4
12 | COc1ccc2c(Cl)c(C(=O)Nc3ccccc3C(N)=O)sc2c1 | 4.82 ± 1.1 | 31.6 ± 1.1
13 | CC(=O)Oc1ccc(C(=O)OCc2ccc(Cl)cc2)cc1OC(C)=O | 12.3 ± 2.2 | 35.9 ± 4.4
14 | Cc1ccc(O)c(NC(=O)CSc2n[nH]c(C)c2[N+](=O)[O-])c1 | 16.6 ± 2.4 | 52.5 ± 14
15 | Cc1ccc(/C=C(\C#N)C(=O)Nc2cccc(Cl)c2)o1 | 0.278 ± 1.4 | 26.2 ± 10
16 | O=C(Nc1ccc(O)cc1)c1c(O)c2c([nH]c1=O)CCCC2 | 19 ± 0.94 | 29.7 ± 1.1
17 | CCOc1ccc(/C=C(\C#N)c2[nH]nc(N)c2C#N)cc1OCC | 7.63 ± 1 | 26.7 ± 5.5
18 | O=C(NCCc1ccccc1)c1cc(-c2cccs2)on1 | 5.58 ± 1 | 34.5 ± 3.6

Row | SMILES | XBP1-RLuc splicing reporter activation (HEK293T-Rex XBP1-RLuc) | ERSE-FLuc reporter activation (HEK293T-Rex ERSE-FLuc)
19 | CS(=O)(=O)c1ncc(Cl)c(C(=O)C(C#N)c2nc3ccccc3s2)n1 (configuration not stated) | 19.5 ± 4.9 | 42.3 ± 12
20 | O=C(NC1CCCC1)c1cc(-c2cccs2)on1 | 4.95 ± 0.3 | 25.7 ± 2.1
21 | CCCCCCOc1ccc(/C(C)=N/NC2=NCCN2)cc1[N+](=O)[O-] | 15 ± 0.76 | 31.3 ± 2.8
22 | N#CC1=C(N)Oc2c(ccc3ccccc23)C1c1ccsc1 (configuration not stated) | 9.04 ± 1.1 | 25.8 ± 2.7
23 | Cc1ccccc1-c1cc(=O)c2cc(Cl)ccc2o1 | 8.38 ± 3.8 | 25.5 ± 3.8
24 | Cc1ccc(O)c(-c2cc(-c3ccc(F)cc3)n[nH]2)c1 | 3.17 ± 2.6 | 25.5 ± 7.2
25 | Cc1cc(C)c2nc3sc(C(=O)N4CCCCC4)c(N)c3cc2c1 | 1.34 ± 0.73 | 32.5 ± 8
26 | COc1ccccc1-c1cnnc(N/N=C/c2c[nH]c3ccccc23)n1 | 8 ± 0.78 | 37.9 ± 9.7
27 | O=C(Nc1ccccc1O)c1ccc(NS(=O)(=O)c2cccc3cccnc23)cc1 | 14.2 ± 3.7 | 25.6 ± 8.1
28 | O=C(N/N=C\C(Cl)=C\c1ccccc1)c1n[nH]c2c1CCCC2 | 6.87 ± 1.5 | 33.3 ± 7.3
29 | C=CCn1c(N2CCC(C(=O)NCCc3ccc(O)c(O)c3)CC2)nc2ccccc21 | 33.9 ± 2 | 28.9 ± 6.2
30 | Nc1nc(Nc2ccc(Cl)cc2)nc2ccccc12 | 8.65 ± 0.74 | 30.7 ± 5.2
31 | C/C(=N\NC(=O)c1n[nH]c2c1CCCC2)c1ccc(Br)cc1 | 2.87 ± 0.99 | 27.2 ± 1.9
32 | CCN1C(=O)/C(=C\c2ccc(O)cc2O)SC1=S | 13.6 ± 1.7 | 36.3 ± 8.3
33 | CC1(C)Cc2ccccc2/C(=C/C(=O)C(=O)N/N=C/c2ccc(O)c(O)c2)N1 | 16.2 ± 2.9 | 30.1 ± 8.7
34 | CCC(=O)N(Cc1cc2cc(C)ccc2n2nnnc12)C1CCCC1 | 4.74 ± 0.41 | 33.5 ± 2.4
35 | Cc1ccc(NC(=O)/C=C/c2ccco2)nc1 | 5.22 ± 0.94 | 27.9 ± 7.1
36 | O=C(Nc1nc2c(s1)CCCC2)c1cccc2ccccc12 | 3.36 ± 1.8 | 33.8 ± 2.4
